High-throughput results from PubChem BioAssay.
Tau ThT inhib: qHTS for Inhibitors of Tau Fibril Formation, Thioflavin T Binding | Microtubule-associated protein tau (Homo sapiens), P10636 | recombinant tau K18 P301L, heparin-induced fibrillization, ThT fluorescence | Potency, µM (series often up to 57.4 µM), for inactives: top-dose activity, negative = inhibition, actives largely listed as inhibitors | 270,000 tested, 2.1% active | AID 1460, 2008; note: potency is the fitted concentration of half-maximal effect; nearly all actives have a fitted effect of over 55% in size
Target sequence (P10636 561-689 P618L limits assumed): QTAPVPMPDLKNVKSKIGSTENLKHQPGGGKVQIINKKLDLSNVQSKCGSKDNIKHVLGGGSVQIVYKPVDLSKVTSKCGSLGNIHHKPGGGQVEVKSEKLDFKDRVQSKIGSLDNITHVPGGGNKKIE
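Using a mix of unlabeled (15 uM) and Alexa 594-labeled (0.24 uM) tau K18 P301L, heparin-triggered fibrillization over 6 hr at 37 C was scored by ThT fluorescence.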
Sfp PPTase inh: qHTS Assay for Inhibitors of Bacillus subtilis Sfp phosphopantetheinyl transferase (PPTase). 4'-phosphopantetheinyl transferase ffp (Bacillus subtilis), Q9F4F7. Biochemical Sfp PPTase activity, qHTS. Potency, µM, for inactives: largest response in the series, negative = inhibition, most hits filed as inhibitors. 310,000 tested, 3.5% active. AID 1490, 2009;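 note: the enzyme is Sfp with the accession as filed and its product quenches rhodamine fluorescence; potency is the fitted concentration of half-maximal effect; 0% = enzyme reaction without inhibitor and -100% = no enzyme wells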
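With Hepes-Na pH 7.6 buffer containing 10 mM MgCl2, Sfp (15 nM) modified BHQ-2-YbbR (12.5 uM) using rhodamine-CoA (5 uM). Two reads 30 minutes apart at 525/598 nm yielded each well's rate.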
Tau fibril FP: qHTS for Inhibitors of Tau Fibril Formation, Fluorescence Polarization. Microtubule-associated protein tau (Homo sapiens), P10636. K18 P301L tau heparin fibrillization, Alexa594 FP, 6 h. Potency, µM (series often up to 57.7 µM), for the others: at the top dose activity, negative = inhibition, most hits filed as inhibitors. 280,000 tested, 0.39% active; note: potency is the fitted concentration of half-maximal effect; nearly all actives have a fitted effect of over 55% in size
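Human K18 P301L fragment (15 uM unlabeled plus 0.24 uM Alexa 594-labeled) in 100 mM sodium acetate pH 7 with compound, aggregation induced by 20 uM heparin for 6 hr at 37 C. ThT (30 uM) added for 1 hr, then Alexa 594 FP read.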
Tau fluor counter: Counterscreen qHTS for Inhibitors of Tau Fibril Formation, Fluorescence Polarization; tau K18 P301L Alexa594 fluorescence, heparin fibrillization; Potency, µM (series often up to 57.7 µM), for the others: top-dose activity change, negative = decrease; 280,000 tested, 0.93% active; AID 1463, 2008; note: potency is the fitted concentration of half-maximal effect; nearly all actives have a fitted effect of over 55% in size
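Human tau K18 P301L (15 uM unlabeled, 0.24 uM Alexa 594-labeled) in 100 mM sodium acetate pH 7 with 20 uM heparin, 6 hr at 37 C. ThT 30 uM added, 1 hr ambient; Alexa 594 FP and total fluorescence read at 555/632 nm.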
FBPA coupling cs: qHTS Assay for Inhibitors of Fructose-1,6-bisphosphate Aldolase from Giardia Lamblia: Coupling assay counterscreen; coupling enzyme system counterscreen, AmpLite Red fluorescence; activity change, negative = inhibition, % at 58.2 µM, hits read low; AID 2472, 2010; 290,000 tested, 0.67% active; in the data active = activity change below about -30%
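Activity here indicates interference with the coupling reaction, not aldolase inhibition. Compounds at 57.5 uM final met coupling enzymes for 10 min at RT; substrate and AmpLite Red detection followed, with a 525/598 nm fluorescence read after 20 min.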
The depositor's hits bear a star; ! = not confirmed by another sample. Only some compounds are listed: those with a hit (about 5.2% of all), similar ones and a draw of the others. Unless noted, calls come from the whole dose curve; as a rule, active = well fitted curve in the direction sought with a large enough effect; inconclusive = small, poorly fitted or top-dose-only effect, or another doubt; inactive = no such curve, though single readings can be large; an effect the other way counts as inactive or inconclusive. Unless noted, % is set by controls: 0 for no effect and ±100 for the full control effect.

`O=C1NC(=O)C(=Cc2cn(CCOc3ccc4c(c3)OCO4)c3ccccc23)C(=O)N1` gave Tau ThT inhib inconclusive, Sfp PPTase inh -14.0%, Tau fibril FP -13.8%, Tau fluor counter -22.5% and FBPA coupling cs -1.3.
`COc1ccc(C(=O)Nc2ccc3c(c2)N(C)C(=O)c2ccccc2S3)cc1OC` gave Tau ThT inhib -11.8%, Tau fibril FP inconclusive and Tau fluor counter inconclusive.
Cc1cc([N+](=O)[O-])c(Cl)cc1NC(=O)C(C)C was read as Tau ThT inhib 4.0%, Sfp PPTase inh 9.6%, Tau fibril FP 1.1%, Tau fluor counter 5.9% and FBPA coupling cs 1.7.
For COc1ccc(CCNc2nccn(-c3ccc(C)c(C)c3)c2=O)cc1OC the results were Tau ThT inhib inconclusive, Tau fibril FP -0.2% and Tau fluor counter -14.0%.
CN1CC[C@@]2(C)c3cc(O)ccc3N(C)C2O1 (stereo not given in full) was read as Sfp PPTase inh -27.8% and FBPA coupling cs -71.9*.
`CCn1ncc(-c2ccnc3cc(C(=O)O)nn23)c1C` gave Tau ThT inhib -0.4%, Sfp PPTase inh inconclusive, Tau fibril FP 9.6%, Tau fluor counter 4.3% and FBPA coupling cs 0.9.
For O=C(Nc1ccc(Cl)cc1)O/N=C(\c1ccccc1)c1ccccn1 the results were Tau ThT inhib -6.3%, Sfp PPTase inh 39.8µM*, Tau fibril FP -4.6%, Tau fluor counter -12.8% and FBPA coupling cs 1.8.
Screening Cc1ccc2cc(C=C(C#N)C#N)c(Cl)nc2c1 returned Tau ThT inhib inconclusive, Sfp PPTase inh 56.2µM*, Tau fibril FP -8.6%, Tau fluor counter -2.9% and FBPA coupling cs -0.5.
For CCOc1cncc(/C=C/CCNC)c1 the results were Sfp PPTase inh -9.9% and FBPA coupling cs 3.0.
Screening COc1ccc2c(c1O)-c1cccc3c1C(C2)N(C)CC3 (stereo not given) returned Tau ThT inhib inconclusive, Tau fibril FP inconclusive and Tau fluor counter -24.2%.
`COc1cc(OC)c(/C=C2/C(=O)Nc3ccccc32)c(OC)c1` gave Tau ThT inhib inconclusive, Tau fibril FP 4.9% and Tau fluor counter -12.2%.
For O=[N+]([O-])O[C@H]1CO[C@H]2[C@@H]1OC[C@H]2O the results were Tau ThT inhib -4.7%, Sfp PPTase inh 6.5%, Tau fibril FP 6.5%, Tau fluor counter inconclusive and FBPA coupling cs 1.4.
O=C1NC(=O)C(=Cc2cccc(OCCOc3ccccc3)c2)C(=O)N1 was read as Sfp PPTase inh 44.7µM* and FBPA coupling cs 5.2.
`NC(N)=N/N=C/c1c(Cl)cccc1Cl` gave Tau ThT inhib -4.4%, Sfp PPTase inh 100µM*!, Tau fibril FP -9.1%, Tau fluor counter -9.7% and FBPA coupling cs -20.5.
For COc1cc(C=C2C(=O)NC(=O)NC2=O)cc(OC)c1OC the results were Tau ThT inhib inconclusive, Sfp PPTase inh 31.6µM*, Tau fibril FP -13.5%, Tau fluor counter -8.1% and FBPA coupling cs 0.2.
CC(=O)O[C@H]1[C@H]2[C@@H](OC(=O)Cc3ccccc3)[C@@H](C)C[C@]2(OC(C)=O)C(=O)/C(C)=C/[C@@H]2[C@H](CC[C@@]13CO3)C2(C)C was read as Tau ThT inhib inconclusive, Sfp PPTase inh 0.2%, Tau fibril FP -3.5%, Tau fluor counter -24.3% and FBPA coupling cs -5.7.
`CCOc1cc(C=C2C(=O)NC(=O)NC2=O)ccc1OS(=O)(=O)c1ccccc1` gave Tau ThT inhib inconclusive, Sfp PPTase inh 50.1µM*, Tau fibril FP 4.5%, Tau fluor counter -7.4% and FBPA coupling cs -5.3.
